Reference: the supplement of paper PMC6555819

Experiments:
Test in all cases: PBM binding z-score (relative to random genomic background probes); higher = stronger binding; sequences stand for … in GC…GCGATTGACAGCGTAGAATGAAGG
[1] = test system: FXR:RXRa (NR concentration 270 nM, RXRa partner concentration 90 nM)
Outline: (§1)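 The probes on custom Agilent 4×180K protein-binding microarrays were double-stranded, with 34-nt variable regions bearing direct-repeat seeds, single-nucleotide variants, half-site ablations and random human genomic background sequences. Incubation lasted 1 h with ligand-free nuclear receptor dimers in PBS pH 7.4, 2% milk, 0.02% Triton X-100, 1 mM DTT, 0.2 mg/mL BSA and 0.4 mg/ml salmon testes DNA. Antibodies against each partner (one per run) detected bound dimers, and fluorescence scans were regression-normalized. Binding z-scores take the random background probes as reference.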

[2] = test system: LXRa:RXRa (NR concentration 270 nM, RXRa partner concentration 90 nM)
Outline: as §1

[3] = test system: LXRa homodimer (NR concentration 270 nM)
Outline: as §1

[4] = test system: LXRb:RXRa (NR concentration 270 nM, RXRa partner concentration 90 nM)
Outline: as §1

[5] = test system: LXRb homodimer (NR concentration 270 nM)
Outline: as §1

[6] = test system: PPARa:RXRa (NR concentration 270 nM, RXRa partner concentration 90 nM)
Outline: as §1

[7] = test system: PPARg:RXRa (NR concentration 180 nM, RXRa partner concentration 90 nM)
Outline: as §1

[8] = test system: PPARg:RXRa 270nM:90nM, anti-RXR (NR concentration 270 nM, RXRa partner concentration 90 nM)
Outline: as §1

[9] = test system: PPARg:RXRa 30nM:10nM, anti-RXR (NR concentration 30 nM, RXRa partner concentration 10 nM)
Outline: as §1

[10] = test system: PPARg:RXRa 90nM:30nM, anti-RXR (NR concentration 90 nM, RXRa partner concentration 30 nM)
Outline: as §1

[11] = test system: PPARg:RXRa DBDmut IVT, anti-RXR (DBD mutation: RXRa K156A/R161A, NR concentration 270 nM, RXRa partner concentration 90 nM)
Outline: as §1

[12] = test system: PPARg:RXRa IVT, anti-PPARg (NR concentration 270 nM, RXRa partner concentration 90 nM)
Outline: as §1

[13] = test system: PPARg DBDmut:RXRa IVT, anti-PPARg (DBD mutation: PPARg1 K132A/R137A, NR concentration 270 nM, RXRa partner concentration 90 nM)
Outline: as §1

[14] = test system: PPARg DBDmut IVT, anti-PPARg (DBD mutation: PPARg1 K132A/R137A, NR concentration 270 nM)
Outline: as §1

[15] = test system: PPARg homodimer (NR concentration 180 nM)
Outline: as §1

[16] = test system: PXR:RXRa (NR concentration 270 nM, RXRa partner concentration 90 nM)
Outline: as §1

[17] = test system: PXR homodimer (NR concentration 270 nM)
Outline: as §1

[18] = test system: RARa:RXR (NR concentration 270 nM, RXRa partner concentration 90 nM)
Outline: as §1

[19] = test system: RARa homodimer (NR concentration 270 nM)
Outline: as §1

[20] = test system: RARb:RXRa (NR concentration 270 nM, RXRa partner concentration 90 nM)
Outline: as §1

Sequence | PBM binding z-score [1] | PBM binding z-score [2] | PBM binding z-score [3] | PBM binding z-score [4] | PBM binding z-score [5] | PBM binding z-score [6] | PBM binding z-score [7] | PBM binding z-score [8] | PBM binding z-score [9] | PBM binding z-score [10] | PBM binding z-score [11] | PBM binding z-score [12] | PBM binding z-score [13] | PBM binding z-score [14] | PBM binding z-score [15] | PBM binding z-score [16] | PBM binding z-score [17] | PBM binding z-score [18] | PBM binding z-score [19] | PBM binding z-score [20]
ACTTACGGGTCAACGAGGTTATAACACGCGTATA | 7.16 | 5.41 | 1.28 | 5.13 | 1.29 | 5.9 | 5.93 | 5.54 | 2.6 | 4.07 | 3.68 | 4.21 | 3.33 | 2.76 | 4.28 | 5.81 | 4.42 | 5.84 | 2.39 | 4.37
CTCGATAGGTCGGTTGAGGTGAGTATACGGATAA | 0.692 | 0.287 | -0.389 | 0.0394 | -0.451 | 0.659 | -0.0443 | -0.187 | -0.208 | -0.177 | -0.342 | 0.362 | 0.83 | 0.287 | 0.144 | 1.21 | 0.123 | 1.11 | -0.0628 | 1.17
TCTAGTTGGTTAAAGGTCACACACTCGAAATGCG | 5.51 | 5.54 | 4.45 | 5.47 | 2.22 | 6.63 | 9.55 | 8.64 | 8.96 | 9.31 | 3.15 | 5.25 | 1.74 | 2.83 | 4.61 | 5.24 | 1.86 | 6.06 | 4.25 | 4.77
GGAACGAGGGCATTCGAGTTGATAGTATGGCGAT | 1.62 | 1.71 | -0.324 | 0.436 | -0.544 | 1.62 | 1.13 | 1.22 | 0.197 | 0.753 | 3 | 2.29 | -0.142 | -0.408 | -0.115 | 4.11 | 1.45 | 0.744 | 0.0734 | 1.98
CTACCAAGGTGAACAGGGTCGTTGATTACTATTC | 1.07 | 0.788 | -0.0558 | 1.58 | -0.226 | 2.32 | 1.23 | 1.38 | 0.0525 | 0.997 | 1.92 | 2.88 | 0.525 | 0.178 | 0.785 | 1.89 | 0.796 | 2.11 | 0.321 | 1.75
TCTAGCAGGCCAGAGGGTCACTCCAGAGGTACGG | 0.862 | 0.694 | -0.544 | 0.582 | -0.995 | 1.91 | 1.19 | 2.54 | 1.72 | 2.31 | 0.669 | 0.586 | -1.43 | -1.75 | 0.69 | 1.08 | -0.334 | 1.92 | -0.787 | 1.89
TCATATAGGTAAACGGGTGAAAGTCCGTAAGTTA | 0.647 | 0.398 | 0.0709 | 0.834 | -0.231 | 2.29 | 2.73 | 3.65 | 3.72 | 3.68 | 4.54 | 4.35 | 1.22 | 1.51 | 0.689 | 0.621 | 0.241 | 0.612 | 0.587 | 0.567
ACTCGGAGGACAAAGGTCAGTGCTACGCCAGTGA | 3.58 | 3.67 | 1.45 | 2.94 | 0.443 | 4.64 | 6.76 | 6.58 | 5.31 | 7.31 | 0.807 | 3.58 | 1.11 | -0.05 | 3.66 | 3.7 | 0.26 | 4.7 | 1.27 | 4.5
AGAATGAGGTTACCACAGATCAGGGAAACGCTTG | 1.97 | 6.39 | -0.0372 | 3.08 | -0.518 | 3.53 | 2.72 | 2.65 | 1.11 | 1.73 | 3.9 | 3.38 | 1.25 | 0.385 | 1.11 | 1.05 | 0.472 | 1.98 | 0.262 | 1.99
AGGATGAGGTTATTAAGATCAGGGAATTGCGGTC | 2.1 | 1.84 | 0.789 | 1.65 | 0.764 | 2.29 | 1.06 | 1.24 | 0.391 | 0.788 | 0.511 | 0.741 | 0.904 | 0.665 | 1.83 | 1.69 | 1.82 | 1.53 | 0.954 | 1.72
TAGCCCAGGTCAGATCGGGCCAGTATACGCTATA | 2.34 | 1.3 | -0.26 | 0.735 | -0.412 | 1.86 | 0.632 | 0.728 | -0.392 | -0.038 | -0.572 | 1.18 | -0.255 | -0.724 | -0.165 | 1.48 | -0.562 | 1.11 | -0.626 | 2.91
CCTATTAGTTGAACATAAGGGCAACCGAAGCTCG | 0.402 | 0.518 | 0.603 | 0.454 | 0.71 | 0.594 | 0.576 | 0.441 | 0.18 | 0.415 | 0.458 | 0.463 | 0.856 | 0.515 | 1.56 | 0.574 | 0.963 | 0.973 | 1.2 | 1.38
ATCGAAAGGTCGAAGGTGAGGATACCCACCCGAA | 4.08 | 3.68 | 0.155 | 2.73 | 0.724 | 4.69 | 4.61 | 5.07 | 2.25 | 4.11 | 0.202 | 2.45 | 0.792 | 0.619 | 1.6 | 3.14 | 0.0224 | 4.45 | 0.541 | 3.66
ATATGTAGGTTACATCCGGGTAATTCAGGCTATG | 0.626 | 5.83 | 1.24 | 3 | 0.708 | 3.26 | 5.44 | 4.35 | 1.75 | 3.32 | 7.57 | 7.21 | 4.3 | 3.2 | 1.34 | 0.541 | 0.614 | 1.19 | 0.484 | 1.22
